Reference: the supplement of paper PMC11417369
± gives the standard deviation of the averaged measurements. In all, about 25,000 sequences were measured (“ln(normalized median fluorescence intensity)”: median about 7.9, highest 2% from about 11 on). The sample holds the highest values, similar sequences and a random draw of the others, so the mix is not that of the screen.

These sequences were tested on PfAP2-I AP2 domain 3 (GST-tagged) (assay: gcPBM binding intensity (ln(normalized median fluorescence intensity)); higher = stronger DNA binding).
Procedure, shortened: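 Probes on an Agilent 4 × 180k array were primer-extended, double-stranded and 36 bp long, taken from intergenic genomic regions, with negative controls added. GST-tagged P. falciparum DNA-binding domains from E. coli, about 25 μg on average, were applied to the array for 1 h in 1× PBS containing 1% milk, 0.2 mg/ml BSA, 0.5% salmon testes DNA and 0.03% Triton X-100. Binding intensity, obtained after Alexa488 anti-GST antibody detection and a 488 nm scan, is the highest Masliner-normalised natural-log median intensity across replicate spots of either probe orientation.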

Row | Sequence | gcPBM binding intensity (ln)
1 | ATTGATTATTTTCTAGTGCATAAAATAATTTTTTTT | 10.5 ± 0.51
2 | ATAGAACTATATTGCACACATAATATATATATATAT [CACACA_site3189] | 10.5 ± 0.52
3 | TTAATTATTATATAAGTGCAATAATAAAAAGTTGTA [GTGCAC_site9552] | 10.7 ± 0.76
4 | TTCCAAGAAATAATAGTGCATTATTCATTTTAATAA | 11.5 ± 0.42
5 | ACGTACTGCCCTAAAGTGCATATATAATATAAACGA [GTGCAC_site9911] | 10.1 ± 0.34
6 | GCTTATATTAATAAGGTGCTTTTTATTTCGTGTGTA [GTGCAC_site9649] | 9.06 ± 0.15
7 | TTATTATAATCATTAGTGCATATATTATTTTTATAT | 9.795 ± 0.049
8 | AATTTTTAGAAGAACACACACATATATATTATGACC [CACACA_site246] | 7.75 ± 0.65
9 | ACAGAATATTTAATTCAACACACATACATATTTATT [CACACA_site8734] | 7.61 ± 0.52
10 | TATAAGAATGACAAGTGTACATATCAAATATATTAG [XGTACX_site7113] | 7.77 ± 0.38
11 | ATTAAAAGTTTATACAAATAAAAAACAAAACAAAAA [CACACA_negctrl_site1030] | 7.7 ± 0.55
12 | TAAATGCACATATACACACACCCAATTTTAAGTTTT [CACACA_site7428] | 9.31 ± 0.3
13 | TGTGTCCATTGAACAGTGCAATAAAAACTTTTACAT | 11.2 ± 0.59
14 | TGTTAAAATTATTTGGTGCACTTGTTTTACCTTATT | 10.8 ± 0.48
15 | AAATAATTAGAAATAGTGCACATAATTAAGGGATAC | 11.5 ± 0.31
16 | ATATAATAAGGTTAAGCACACATATTACATATATAA [CACACA_site9110] | 8.35 ± 0.23
17 | CAAAAAACAACAGATCGTACAAAATATTATATATAT [XGTACX_site2285] | 8.12 ± 0.67
18 | AACTAATAGTATATTACATGCAAAAGTAAAAGTAAA [TGCATGCA_site411] | 8.02 ± 0.78
19 | AATAATAATAAAAATAAACACACATATATATGTATA [CACACA_site8928] | 7.57 ± 0.28
20 | TTACAATAAATTATAGTGCAATATTTTATTTAATAT | 10.6 ± 0.36
21 | TTTTTTTTTTTTTTGTGTACTAATATTATAAATTTT [XGTACX_site4405] | 8.14 ± 0.3
22 | TTTTTTTTTTTTTCAAGTACATATATATATATATAA [XGTACX_site2098] | 7.99 ± 0.45
23 | ATATATATATTAAAGGTGCACAAATAAATATATACA [GTGCAC_site9532] | 11.54 ± 0.035
24 | AGTAATTATTTTAGAGTGCATAGTTTTTTAATAAAT | 9.54 ± 0.18

Row | Sequence | gcPBM binding intensity (ln)
25 | ATATTATTATAAACTTCACACATTTTATGGGTTTTT [CACACA_site4631] | 7.49 ± 0.61
26 | TTTGTGTATATATAATGTACATTATATTTTTATTAT [XGTACX_site6506] | 8.13 ± 0.45
27 | TAATATAAAGAAATATCAATAATTTGGGCAAATGCC [GTGCAC_negctrl_site621] | 7.53 ± 0.45
28 | AATTGTGCATTATATTGTACACGTGTTGTATATATT [XGTACX_site975] | 11.1 ± 0.4
29 | AAAAAAATTAAATCAAGTACTCATTCTTAAATTATA [XGTACX_site1274] | 7.32 ± 0.49
30 | TGTATAAATATAATCACACATATATATATATATATA [CACACA_site4365] | 9.32 ± 0.53
31 | AAATAACAAAAGAAGGTGCTCATAAAAATTCATACA [GTGCAC_site9864] | 8.51 ± 0.28
32 | GACAATTATATGTAGGTGCATATACAAATTTTTTAA | 10.4 ± 0.57
33 | TATATATTAATCAAAGTGCAATAATAAAATAAAAGT [GTGCAC_site9490] | 10.8 ± 0.34
34 | AGGAAATTTTTTTTTTTTTTTTTTTTTTTTTTTTAC [TGCATGCA_negctrl_site170] | 7.5 ± 0.56
35 | AATCTAATATAATGCACACATAAAAAAAAAATCAAA [CACACA_site2714] | 10.7 ± 0.74
36 | AAAAATAAAAAAAAATTAAAATATATATATTTTGTT [TGCATGCA_negctrl_site102] | 7.49 ± 0.67
37 | TATATTCAAAATGGTACACACAATATTTAATTGTGC [CACACA_site2631] | 7.68 ± 0.34
38 | ATGTGATAGAAGTACACACACATATGTATTTATAAT [CACACA_site5075] | 7.84 ± 0.59
39 | CTCATTTTGTTAATGGTGCAAAAAAAAAAAAAAAAA | 11.1 ± 0.73
40 | ATTAGTAAATTTATATGTACACATTGTTATTTTATA [XGTACX_site1177] | 8.13 ± 0.23
41 | ATATATATATATAGTGCACACATATAAAATATATAT [CACACA_site8884] | 11.5 ± 0.15
42 | GTCAAATTTTTGTGCACACATATATAGTTATTATTA [CACACA_site2241] | 11.2 ± 0.23
43 | TAAATCACAAAATTATGTACTAAGAAGGAGCAACAT [XGTACX_site6742] | 8.05 ± 0.45
44 | ATATATATATAATAAGTGCAAAAAAAAGAAAAAAAT | 10.18 ± 0.035
45 | GATATACAATTTAAGTGTACTATAATAAAATATATA [XGTACX_site3013] | 7.79 ± 0.071
46 | TATAAACCTTTTTGCACGCACACAAAAAAAAAATAA [CACACA_site168] | 9.99 ± 0.46
47 | TTTTTGTTACCTATTGTGCACTTCATATAAATTAAA | 11.3 ± 0.35
